Data reported in the antibiotic and cytotoxicity screens of Wong et al. (2023).
About 500 (1.3%) of roughly 39,000 compounds were called active. This is one part of a sample in which actives are shown more often than they occur.

The compounds below were run on S. aureus RN4220 (assay: growth inhibition call (relative growth <= 0.2)). Conditions: 50 µM.

Row | Structure (SMILES) | growth inhibition call
1 | CN[C@@H]1[C@@H](O)[C@@H](O[C@@H]2[C@@H](O)[C@H](O[C@H]3OC(CN)=CC[C@H]3N)[C@@H](N)C[C@H]2N)OC[C@]1(C)O | inactive
2 | CCOC(=O)c1cc2c(c(-c3ccccc3)n1)[C@@H](CCO[Si](C)(C)C(C)(C)C)N(S(=O)(=O)C(C)(C)C)C2 | inactive
3 | COc1ccc(O)cc1 | inactive
4 | COc1cccc(-c2cnc3c(c2)C(=O)N([C@H](C)CO)C[C@H](C)[C@H](CN(C)S(=O)(=O)c2cn(C)cn2)O3)c1 | inactive
5 | Cc1noc(C)c1NC(=O)Nc1ccc2c(c1)C(=O)N([C@H](C)CO)C[C@@H](C)[C@H](CN(C)S(=O)(=O)c1ccc(Cl)cc1)OCCCC[C@@H](C)O2 | inactive
6 | C[C@H](O)C#Cc1cnc2c(c1)C(=O)N([C@@H](C)CO)C[C@@H](C)[C@H](CN(C)Cc1cncnc1)O2 | inactive
7 | NCCOB(c1ccccc1)c1ccccc1 | inactive
8 | CC1=C(C(=O)O)N2C(=O)[C@H](NC(=O)[C@@H](N)c3ccccc3)[C@H]2SC1 | inactive
9 | CO[C@H]1C[C@H](O[C@@H]2/C(C)=C/C[C@@H]3C[C@@H](C[C@]4(CC[C@H](C)[C@@H](C5CCCCC5)O4)O3)OC(=O)[C@@H]3C=C(C)/C(=N/O)[C@H]4OC/C(=C\C=C\[C@@H]2C)[C@]43O)O[C@@H](C)[C@@H]1O | active
10 | Cc1noc(C)c1NC(=O)N(C)C[C@H]1OCCCC[C@@H](C)Oc2ccc(NC(=O)NC3CCCCC3)cc2C(=O)N([C@H](C)CO)C[C@@H]1C | inactive
11 | C[C@H](O)C#Cc1cnc2c(c1)C(=O)N([C@H](C)CO)C[C@H](C)[C@@H](CN(C)C(=O)Nc1ccc(C(F)(F)F)cc1)O2 | inactive
12 | O=S1(=O)OC(c2ccc(O)cc2)(c2ccc(O)cc2)c2ccccc21 | inactive
13 | C[C@@H](NC(=O)COc1ccccc1)C(=O)O | inactive
14 | C[C@@H]1CN([C@@H](C)CO)C(=O)c2cc(/C=C/c3ccccc3)cnc2O[C@@H]1CN(C)C(=O)C1CCOCC1 | inactive
15 | COc1ccc(S(=O)(=O)Nc2ccc3c(c2)[C@H]2C[C@@H](CC(=O)NCC4CC4)O[C@H](CO)[C@H]2O3)cc1 | inactive
16 | CN(C)[C@@H]1C(=O)[C@@H](C(N)=O)C(=O)[C@@]2(O)C(=O)[C@@H]3C(=O)c4c(O)c(NC(=O)CN5CCCC5)cc(F)c4C[C@H]3C[C@@H]12 | active
17 | C[C@@H]1CN([C@@H](C)CO)C(=O)c2cc(NS(=O)(=O)c3ccccc3)ccc2O[C@@H](C)CCCCO[C@@H]1CN(C)Cc1ccc2c(c1)OCO2 | inactive
18 | C[C@H](CO)N1C[C@H](C)[C@H](CN(C)S(C)(=O)=O)Oc2ncc(C#CC(C)(C)O)cc2C1=O | inactive
19 | Cc1noc(C)c1NC(=O)Nc1ccc2c(c1)C(=O)N([C@@H](C)CO)C[C@@H](C)[C@@H](CN(C)Cc1ccc(C(=O)O)cc1)OCCCC[C@H](C)O2 | inactive
20 | COCC(=O)N(C)C[C@@H]1Oc2cc(C#CCN(C)C)ccc2S(=O)(=O)N([C@H](C)CO)C[C@@H]1C | inactive

Row | Structure (SMILES) | growth inhibition call
21 | Cc1nnc(SCC2=C(C(=O)O)N3C(=O)[C@@H](N)[C@H]3SC2)s1 | inactive
22 | COCCn1cc2c(n1)[C@H](CNC(=O)CS(C)(=O)=O)OCC2 | inactive
23 | C[C@H]1CN([C@@H](C)CO)C(=O)c2cc(NC(=O)Nc3ccc(C(F)(F)F)cc3)ccc2O[C@@H]1CN(C)Cc1ccccc1 | inactive
24 | CC(C)(C)[S@@](=O)N1Cc2cc(C(=O)N[C@@H]3CCN(Cc4ccccc4)C3)nc(-c3cccc(-c4ccncc4)c3)c2[C@H]1CCO | inactive
25 | C=C[C@](C)(O)CC/C=C(\C)C(=O)O[C@@H]1[C@@H](O[C@@](C)(C=C)CC/C=C(\C)C(=O)O[C@H]2C[C@@]3(C(=O)O[C@H]4OC[C@@H](O[C@H]5O[C@@H](CO)[C@@H](O)[C@@H](O[C@H]6O[C@@H](CO)[C@@H](O[C@H]7O[C@@H](CO)[C@@H](O)[C@@H](O)[C@@H]7O)[C@@H](O)[C@@H]6O)[C@@H]5O)[C@@H](O)[C@@H]4O)[C@@H](O)C[C@@]4(C)C(=CC[C@H]5[C@@]6(C)CC[C@@H](O[C@H]7O[C@@H](CO)[C@@H](O[C@H]8O[C@@H](CO)[C@@H](O)[C@@H](O[C@H]9OC[C@@H](O)[C@@H](O)[C@@H]9O)[C@@H]8O)[C@@H](O)[C@@H]7O)C(C)(C)[C@@H]6CC[C@@]54C)[C@@H]3CC2(C)C)OC[C@@H](O)[C@H]1O | inactive
26 | Cc1cc2nc(C(=O)N[C@H]3CCN(C)C3)cc(-c3ccccc3Cl)c2c(C)c1-c1ccc(CO)cc1 | active
27 | CC[C@H]1OC(=O)C[C@@H](O)[C@H](C)[C@@H](O[C@@H]2O[C@H](C)[C@@H](O)[C@H](N(C)C)[C@H]2O)[C@@H](CCN2C[C@H](C)C[C@H](C)C2)C[C@@H](C)C(=O)/C=C/C(C)=C/[C@@H]1CO[C@@H]1O[C@H](C)[C@@H](O)[C@@H](OC)[C@H]1OC | active
28 | NC[C@H]1O[C@H](O[C@H]2[C@H](O)[C@@H](O[C@H]3O[C@H](CO)[C@@H](O)[C@H](N)[C@H]3O)[C@H](N)C[C@@H]2N)[C@H](N)[C@@H](O)[C@@H]1O | inactive
29 | CCCC[P+](CCCC)(CCCC)Cc1ccc(NC(=O)[C@H](Cc2ccc3ccccc3c2)N/C(=N/C2CCCCC2)NC2CCCCC2)cc1 | active
30 | CON=C(C(=O)N[C@@H]1C(=O)N2C(C(=O)O)=C(CSc3nc(=O)c(O)nn3C)CS[C@H]12)c1csc(N)n1 | active
31 | Cc1noc(C)c1S(=O)(=O)N(C)C[C@@H]1Oc2ccc(NS(=O)(=O)c3ccc(Cl)cc3)cc2CC(=O)N([C@H](C)CO)C[C@H]1C | inactive
32 | Cc1cn([C@@H]2C[C@H](O)[C@@H](CO)O2)c(=O)[nH]c1=O | inactive
33 | O=C([C@H]1CCCO1)N1CCNCC1 | inactive
34 | CN1CCN(c2cc3c(cc2F)c(=O)c(C(=O)O)cn3-c2ccc(F)cc2)CC1.Cl | active
35 | C[C@H]1CN([C@@H](C)CO)C(=O)c2cc(NC(=O)Cn3cnnn3)ccc2O[C@@H]1CN(C)C(=O)Nc1ccccc1 | inactive
36 | CC(C)(ON=C(C(=O)NC1C(=O)N2C(C(=O)[O-])=C(C[n+]3ccccc3)CSC12)c1csc(N)n1)C(=O)O (stereo not given) | inactive
37 | COc1ccc(S(=O)(=O)Nc2ccc3c(c2)CC(=O)N([C@H](C)CO)C[C@H](C)[C@@H](CN(C)S(=O)(=O)c2cn(C)cn2)O3)cc1 | inactive
38 | COc1cccc2c1C(=O)c1c(O)c3c(c(O)c1C2=O)CC(O)(C(=O)CO)CC3OC1CC(N)C(O)C(C)O1.Cl (stereo not given) | inactive
39 | C[C@@H]1CN([C@@H](C)CO)C(=O)c2cccc(NC(=O)Nc3ccccc3)c2O[C@@H]1CN(C)C(=O)Nc1ccc(C(F)(F)F)cc1 | inactive
40 | CC1CCC(C(C)C)C(=O)C1 (stereo not given) | inactive

Row | Structure (SMILES) | growth inhibition call
41 | C[C@H]1CN([C@@H](C)CO)C(=O)CCCn2cc(nn2)CO[C@H]1CN(C)S(=O)(=O)c1ccc(C#N)cc1 | inactive
42 | CN[C@@H]1[C@H](O[C@H]2[C@H](O[C@H]3[C@H](O)[C@@H](O)[C@H](NC(=N)N)[C@@H](O)[C@@H]3NC(=N)N)O[C@@H](C)[C@]2(O)C=O)O[C@@H](CO)[C@H](O)[C@H]1O | inactive
43 | CCN(CC)S(=O)(=O)c1ccc(C(=O)O)cc1 | inactive
44 | C[C@@H]1CCCCO[C@H](CN(C)C(=O)Nc2cccc3ccccc23)[C@H](C)CN([C@@H](C)CO)C(=O)c2cc(N(C)C)ccc2O1 | inactive
45 | C[C@H]1CN([C@@H](C)CO)C(=O)Cc2cc(NC(=O)CCCCCC(=O)Nc3ccccc3N)ccc2O[C@H]1CN(C)Cc1ccc(C(F)(F)F)cc1 | inactive
46 | O=C(C[C@@H]1C=C[C@@H](NC(=O)Nc2ccc3c(c2)OCO3)[C@H](CO)O1)NCCCN1CCOCC1 | inactive
47 | C[C@@H]1CCCCO[C@@H](CN(C)Cc2ccncc2)[C@H](C)CN([C@H](C)CO)C(=O)c2cc(NC(=O)NC3CCCCC3)ccc2O1 | inactive
48 | CCCCCCOC(=O)/N=C(/N)c1ccc(NCc2nc3cc(C(=O)N(CCC(=O)OCC)c4ccccn4)ccc3n2C)cc1 | inactive
49 | COC1(NC(=O)Cc2cccs2)C(=O)N2C(C(=O)[O-])=C(COC(N)=O)CSC21.[Na+] (stereo not given) | active
50 | C[C@H](CO)N1C[C@H](C)[C@@H](CN(C)Cc2ccncc2)OCCCC[C@H](C)Oc2ccc(NC(=O)Nc3ccc4c(c3)OCO4)cc2C1=O | inactive
51 | CSc1cccc2sc(Nc3ccc(Cl)cc3)nc12 | active
52 | COc1ccc(S(=O)(=O)N(C)C[C@H]2OCCCC[C@@H](C)Oc3ccc(NC(=O)Nc4c(C)noc4C)cc3C(=O)N([C@@H](C)CO)C[C@@H]2C)cc1 | inactive
53 | CCCN(C)C[C@@H]1OCCCC[C@H](C)Oc2ccc(NC(=O)Nc3ccc(C(F)(F)F)cc3)cc2C(=O)N([C@H](C)CO)C[C@@H]1C | inactive
54 | C[C@@H]1CN([C@H](C)CO)C(=O)c2cccc(NC(=O)Nc3ccc(F)cc3)c2O[C@@H]1CN(C)C(=O)Nc1ccc(C(F)(F)F)cc1 | inactive
55 | NCc1ccccc1-n1cccn1 | inactive
56 | C[C@@H]1CCCCO[C@@H](CN(C)C(=O)c2ccccc2)[C@H](C)CN([C@@H](C)CO)C(=O)c2cc(NC(=O)Nc3cccc4ccccc34)ccc2O1 | inactive
57 | COc1ccc(NC(=O)Nc2ccc3c(c2)C(=O)N([C@H](C)CO)C[C@H](C)[C@@H](CN(C)C(=O)Nc2ccccc2)OCCCC[C@@H](C)O3)cc1 | inactive
58 | C[C@H](CO)N1C[C@H](C)[C@H](CN(C)C(=O)Nc2ccc(C(F)(F)F)cc2)Oc2ccc(NC(=O)Cn3cnnn3)cc2CC1=O | inactive
59 | CON=C(C(=O)NC1C(=O)N2C(C(=O)[O-])=C(COC(N)=O)CSC12)c1ccco1.[Na+] (stereo not given) | active
60 | CCN(CC)C(=O)c1cccnc1 | inactive
